Among the test systems are HCT-15 colon; HT29 colon; SNB-75 CNS; SNB-19 CNS; U251 CNS; PC-3 prostate; UACC-62 melanoma; LOX IMVI melanoma; SK-MEL-28 melanoma.
Holding throughout (experiment): NCI-60 one-dose screen, 48 h (100 = growth as untreated, 0 = no growth, -100 = all killed)
What all share (details): 10 µM unless noted

About 83,000 compounds went through this panel and 20% of them were active in at least one assay; those are over-represented in the sample as a whole.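 Negative percent growth values reflect cell death: -40 means 40% of the cells present at the start died, and -100 means all died.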 A number with no mark means an inactive call. Activity calls are given as the source filed them. The calls were made as follows: active = growth percent below 10; inactive = the rest.

For `Cc1cc(N2CCCC2)nc(NC2CCCC(Nc3ccnc4cc(Cl)ccc34)C2)n1` (stereo unspecified), the growth was -52% (active) in the assay with HCT-15 colon; -70% (active) in the assay with HT29 colon; -68.6% (active) in the assay with SNB-75 CNS; -20.3% (active) in the assay on SNB-19 CNS; -96.1% (active) with U251 CNS; -58.1% (active) in the assay with PC-3 prostate. The growth in the assay on UACC-62 melanoma was -79.8% (active); with LOX IMVI melanoma, -94.2% (active); with SK-MEL-28 melanoma, -77.5% (active).

Regarding `O=c1cc(CSc2nnc(-c3ccc(F)cc3)o2)c2ccc3ccccc3c2o1`, the growth in the assay with HCT-15 colon is 98.4%; in the assay on HT29 colon it was 95%; with SNB-75 CNS, 98.3%; in the assay with SNB-19 CNS, 101%; in the assay with U251 CNS it was 102%; in the assay on PC-3 prostate, 92.5%. The growth in the assay with UACC-62 melanoma was 93.5%; with LOX IMVI melanoma it was 87.7%; with SK-MEL-28 melanoma, 110%.

As for `COc1ccc(-c2n[nH]nc2-c2csc3ccccc23)cc1OC`, the growth in the assay on HCT-15 colon is 16.4%; in the assay with HT29 colon, 8.59% (active); in the assay with SNB-75 CNS it was 1.72% (active); in the assay on SNB-19 CNS, 30.4%; in the assay on U251 CNS it was 22.1%; in the assay with PC-3 prostate, 27.8%. Also, the growth in the assay on UACC-62 melanoma was 27.7%; in the assay on LOX IMVI melanoma, 24.2%; in the assay with SK-MEL-28 melanoma, 50.2%.

On to `CCCCCCN(CCCCCC)CCC(O)c1ccc2ccccc2c1` (stereo unspecified), for which the growth in the assay on HCT-15 colon was 48.1%; in the assay with HT29 colon, 27.7%; in the assay on SNB-75 CNS it was 68.2%; in the assay on SNB-19 CNS, 78.5%; in the assay on U251 CNS, 62.7%; in the assay with PC-3 prostate it was 48.6%. Also, the growth is 77.3% in the assay on UACC-62 melanoma, 40.5% with LOX IMVI melanoma and 88.1% in the assay on SK-MEL-28 melanoma.

Regarding `COc1cc(/C=C/c2cc(/C=C/c3ccc(O)c(OC)c3)n(-c3c(C)cccc3C)c(=O)n2)ccc1O`, the growth with HCT-15 colon was 8.19% (active); with HT29 colon it was -37.8% (active); in the assay on SNB-75 CNS, -12.4% (active); in the assay with SNB-19 CNS, 13.9%; in the assay with U251 CNS, 2.81% (active); with PC-3 prostate it was -2.22% (active). Further, the growth in the assay on UACC-62 melanoma is -11.3% (active); with LOX IMVI melanoma it was 0.0749% (active); in the assay with SK-MEL-28 melanoma, 0.867% (active).

Consider `CC(=O)NCC1c2c(n(C)c3c(Cl)c(Cl)ccc23)C(=O)NC1(C)C` (stereo unspecified), for which the growth is 102% in the assay on HCT-15 colon; 108% in the assay on HT29 colon; 87.7% in the assay on SNB-75 CNS; 102% in the assay with SNB-19 CNS; 94.7% in the assay with U251 CNS; 91% with PC-3 prostate. Moreover, the results for the growth with UACC-62 melanoma, in the assay with LOX IMVI melanoma and in the assay on SK-MEL-28 melanoma were 94.4%, 95% and 111%, respectively.

With `C=C(C)C1CC(O)C2(C)CCCC3C2C1CC(C)C3(C)CC/C(C)=C/C(O)C1CCC(=O)c2c(OC)cc(OC)cc21` (stereo unspecified), the growth was 30.7% with HCT-15 colon; 46.6% in the assay with HT29 colon; 38.3% with SNB-75 CNS; 56.5% in the assay on SNB-19 CNS; 35.9% in the assay with U251 CNS; 20.9% with PC-3 prostate. The growth in the assay with UACC-62 melanoma is 36.5%; with LOX IMVI melanoma, 22.5%; in the assay with SK-MEL-28 melanoma it was 49.6%.

For `CCN(CC)c1ccc(/C=N\NC(=O)/C=C/C=C/c2ccc3c(c2)OCO3)c(O)c1`, the growth in the assay on HCT-15 colon is 21.3%; with HT29 colon, 67.8%; in the assay with SNB-75 CNS it was 58.8%; with SNB-19 CNS it was 61%; in the assay on U251 CNS, 43.3%; in the assay on PC-3 prostate it was 40.9%. Moreover, the values for the growth in the assay on UACC-62 melanoma, with LOX IMVI melanoma and in the assay with SK-MEL-28 melanoma were 29.1%, 18.2% and 52.1%, respectively.

With `O=C1c2cc3c(cc2-c2c1c1ccc(Cl)cc1c(=O)n2CCCN1CCOCC1)OCO3`, the growth in the assay with HCT-15 colon was 80.9%; with HT29 colon it was 63.3%; in the assay with SNB-75 CNS, 84.2%; in the assay on SNB-19 CNS it was 47.1%; in the assay on U251 CNS, 27.4%; in the assay with PC-3 prostate it was 74%. Besides, the values for the growth in the assay on UACC-62 melanoma, in the assay with LOX IMVI melanoma and in the assay with SK-MEL-28 melanoma were 23.6%, 26.7% and 99.9%, respectively.

As for `Nc1n[nH]c2ccc([C@@H]3Nc4ccc5cn[nH]c5c4[C@H]4C5CCC(C5)[C@@H]34)cc12` (stereo partly specified), the growth in the assay with HCT-15 colon is 15%; with HT29 colon, 13.1%; in the assay with SNB-75 CNS it was -12.5% (active); in the assay on SNB-19 CNS, 31.4%; in the assay with U251 CNS it was 23%; in the assay on PC-3 prostate, 16.4%. For the same molecule, the values for the growth in the assay on UACC-62 melanoma, in the assay with LOX IMVI melanoma and with SK-MEL-28 melanoma were 39.4%, 31.9% and 61%, respectively.

Regarding `Oc1cccc2ccc(N/N=C/c3cc(CN4CCOCC4)c(O)c4ncccc34)nc12`, the growth in the assay with HCT-15 colon was 26.2%; in the assay with HT29 colon, 17.6%; in the assay on SNB-75 CNS it was 35.9%; with SNB-19 CNS it was 23.9%; with U251 CNS, 5.22% (active); in the assay on PC-3 prostate, 28.5%. The figures for the growth in the assay with UACC-62 melanoma, with LOX IMVI melanoma and in the assay with SK-MEL-28 melanoma were 2.18% (active), -71.1% (active) and 24%, respectively.

Regarding `COc1cc2c(cc1-c1c(C)noc1C)ncc1nc(C3CCCC3)n([C@H](C)COC(F)F)c12`, the growth was 16.8% in the assay with HCT-15 colon; 18.3% in the assay with HT29 colon; 37.4% in the assay on SNB-75 CNS; 49.5% in the assay with SNB-19 CNS; 39.7% in the assay with U251 CNS; 31.8% in the assay on PC-3 prostate. Besides, the growth in the assay with UACC-62 melanoma was 20.7%; in the assay with LOX IMVI melanoma it was 13.2%; with SK-MEL-28 melanoma, 53.8%.

As to `O=C(Oc1cccnc1)c1ccsc1Nc1ccnc(C(F)(F)F)c1`, the growth in the assay on HCT-15 colon was 45.9%; with HT29 colon, 4.26% (active); in the assay with SNB-75 CNS, 80.5%; with SNB-19 CNS it was 97.7%; in the assay with U251 CNS it was 92.5%; in the assay on PC-3 prostate, 83.8%. Moreover, the growth was 91.5% in the assay on UACC-62 melanoma, 21.9% in the assay with LOX IMVI melanoma and 89.3% in the assay with SK-MEL-28 melanoma.

`CCCOc1cc2ccccc2cc1C(=O)Nc1nc(N)c2c(ccc3nccc32)[nH]1`: the growth is -44.7% (active) in the assay on HCT-15 colon; -63.3% (active) in the assay with HT29 colon; -90.3% (active) in the assay with SNB-75 CNS; -76.4% (active) with SNB-19 CNS; -83.5% (active) in the assay on U251 CNS; -27.9% (active) in the assay with PC-3 prostate. Further, the growth in the assay with UACC-62 melanoma was -81% (active); in the assay on LOX IMVI melanoma, -73.7% (active); with SK-MEL-28 melanoma, -84.9% (active).

Values taken from PubChem BioAssay (NCI).
